Measurements from the supplement of paper PMC6555819.

What was measured:
Experiment in all cases: PBM binding z-score (relative to random genomic background probes); higher = stronger binding; sequences stand for … in GC…GCGATTGACAGCGTAGAATGAAGG
[1] = tested on: FXR:RXRa (NR concentration 270 nM, RXRa partner concentration 90 nM)
How it was run: (§1)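 Each nuclear receptor dimer, without ligand, was incubated for 1 h on custom Agilent 4×180K protein-binding microarrays. Binding was detected with antibodies against each partner (one per run), and scanned fluorescence was regression-normalized. The binding z-scores are referenced to random human genomic background probes.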

[2] = tested on: LXRa:RXRa (NR concentration 270 nM, RXRa partner concentration 90 nM)
How it was run: as §1

[3] = tested on: LXRa homodimer (NR concentration 270 nM)
How it was run: as §1

[4] = tested on: LXRb:RXRa (NR concentration 270 nM, RXRa partner concentration 90 nM)
How it was run: as §1

[5] = tested on: LXRb homodimer (NR concentration 270 nM)
How it was run: as §1

[6] = tested on: PPARa:RXRa (NR concentration 270 nM, RXRa partner concentration 90 nM)
How it was run: as §1

[7] = tested on: PPARg:RXRa (NR concentration 180 nM, RXRa partner concentration 90 nM)
How it was run: as §1

[8] = tested on: PPARg:RXRa 270nM:90nM, anti-RXR (NR concentration 270 nM, RXRa partner concentration 90 nM)
How it was run: as §1

[9] = tested on: PPARg:RXRa 30nM:10nM, anti-RXR (NR concentration 30 nM, RXRa partner concentration 10 nM)
How it was run: as §1

[10] = tested on: PPARg:RXRa 90nM:30nM, anti-RXR (NR concentration 90 nM, RXRa partner concentration 30 nM)
How it was run: as §1

CGTCCAAGGTCAAAGGTCCGTGAAGAGATGACGG
PBM binding z-score [1]: 7.36 | PBM binding z-score [2]: 5.64 | PBM binding z-score [3]: 0.823 | PBM binding z-score [4]: 4.24 | PBM binding z-score [5]: 0.921 | PBM binding z-score [6]: 5.73 | PBM binding z-score [7]: 6.71 | PBM binding z-score [8]: 6.69 | PBM binding z-score [9]: 4.16 | PBM binding z-score [10]: 5.81

CCGAGTAGGTTTTGGGGCATTCAGGCAACGGTGA
PBM binding z-score [1]: 0.199 | PBM binding z-score [2]: 0.0127 | PBM binding z-score [3]: -0.127 | PBM binding z-score [4]: 0.177 | PBM binding z-score [5]: -0.134 | PBM binding z-score [6]: 0.31 | PBM binding z-score [7]: -0.0212 | PBM binding z-score [8]: 0.955 | PBM binding z-score [9]: -0.147 | PBM binding z-score [10]: 0.58

TCTGCTAGGGCAACGATGGTCAGCTAATCTGCTA
PBM binding z-score [1]: -0.264 | PBM binding z-score [2]: -0.36 | PBM binding z-score [3]: -0.78 | PBM binding z-score [4]: -0.55 | PBM binding z-score [5]: -0.884 | PBM binding z-score [6]: 0.0492 | PBM binding z-score [7]: 0.028 | PBM binding z-score [8]: 0.551 | PBM binding z-score [9]: 1.02 | PBM binding z-score [10]: 0.846

CGTCCAAGGTCAAGGTCAGTAAAAGAGACTCGAA
PBM binding z-score [1]: 7.33 | PBM binding z-score [2]: 5.66 | PBM binding z-score [3]: 1.22 | PBM binding z-score [4]: 4.68 | PBM binding z-score [5]: 0.908 | PBM binding z-score [6]: 5.72 | PBM binding z-score [7]: 6.21 | PBM binding z-score [8]: 5.92 | PBM binding z-score [9]: 2.62 | PBM binding z-score [10]: 4.87

ATCACTAGGTAACAAGTTCAGTGAAAGAGAGGAC
PBM binding z-score [1]: 0.674 | PBM binding z-score [2]: 0.942 | PBM binding z-score [3]: 0.705 | PBM binding z-score [4]: 0.664 | PBM binding z-score [5]: 0.576 | PBM binding z-score [6]: 1.94 | PBM binding z-score [7]: 3.04 | PBM binding z-score [8]: 3.04 | PBM binding z-score [9]: 1.14 | PBM binding z-score [10]: 2.5

CGTACTAGGTCATCCAGGACAGTGAATACATTGA
PBM binding z-score [1]: 4.17 | PBM binding z-score [2]: 2.58 | PBM binding z-score [3]: 0.958 | PBM binding z-score [4]: 2.46 | PBM binding z-score [5]: 0.292 | PBM binding z-score [6]: 4.53 | PBM binding z-score [7]: 6.87 | PBM binding z-score [8]: 5.33 | PBM binding z-score [9]: 3.15 | PBM binding z-score [10]: 5.25

CCTATTAGTTGACCATAAGTGCAACCGAAGCTCG
PBM binding z-score [1]: 0.669 | PBM binding z-score [2]: 0.833 | PBM binding z-score [3]: 1.25 | PBM binding z-score [4]: 0.757 | PBM binding z-score [5]: 1.09 | PBM binding z-score [6]: 0.517 | PBM binding z-score [7]: 0.672 | PBM binding z-score [8]: 0.74 | PBM binding z-score [9]: 0.581 | PBM binding z-score [10]: 0.574

CCGCCTAGGTCAGGGCCAGTATAGGAGGAACGTT
PBM binding z-score [1]: 1.6 | PBM binding z-score [2]: 1.11 | PBM binding z-score [3]: -0.253 | PBM binding z-score [4]: 1.1 | PBM binding z-score [5]: -0.93 | PBM binding z-score [6]: 2.15 | PBM binding z-score [7]: 0.674 | PBM binding z-score [8]: 0.881 | PBM binding z-score [9]: -0.497 | PBM binding z-score [10]: -0.0982

CCTCGGAGGACAACAGGGGGTCAGAGCTGCCAGA
PBM binding z-score [1]: 1.81 | PBM binding z-score [2]: 2.48 | PBM binding z-score [3]: 0.582 | PBM binding z-score [4]: 3.99 | PBM binding z-score [5]: 2.09 | PBM binding z-score [6]: 3.22 | PBM binding z-score [7]: 1.09 | PBM binding z-score [8]: 1.92 | PBM binding z-score [9]: -0.264 | PBM binding z-score [10]: 1.13

AGACAAAGTTCATCTAGGTAACGTAAGATATGCT
PBM binding z-score [1]: 6.83 | PBM binding z-score [2]: 6.21 | PBM binding z-score [3]: 5.23 | PBM binding z-score [4]: 3.92 | PBM binding z-score [5]: 1.56 | PBM binding z-score [6]: 4.91 | PBM binding z-score [7]: 4.69 | PBM binding z-score [8]: 4.99 | PBM binding z-score [9]: 1.93 | PBM binding z-score [10]: 3.69

GGAACGAGGGCATTCGCGTTGATAGCATGGCGAT
PBM binding z-score [1]: 0.794 | PBM binding z-score [2]: 1.04 | PBM binding z-score [3]: -0.65 | PBM binding z-score [4]: 0.18 | PBM binding z-score [5]: -0.618 | PBM binding z-score [6]: 1.5 | PBM binding z-score [7]: 0.776 | PBM binding z-score [8]: 0.655 | PBM binding z-score [9]: -0.361 | PBM binding z-score [10]: 0.136

AGTCAAAGTTTACTAGGTAACGTAAGATTCAGCT
PBM binding z-score [1]: -0.0676 | PBM binding z-score [2]: 0.666 | PBM binding z-score [3]: 0.138 | PBM binding z-score [4]: 0.287 | PBM binding z-score [5]: 0.0239 | PBM binding z-score [6]: 2.28 | PBM binding z-score [7]: 3.46 | PBM binding z-score [8]: 3.72 | PBM binding z-score [9]: 1.13 | PBM binding z-score [10]: 2.53

CCTATTCGTTGACCATAAGGGCAACCGAAGCTCG
PBM binding z-score [1]: 0.737 | PBM binding z-score [2]: 0.584 | PBM binding z-score [3]: 0.874 | PBM binding z-score [4]: 0.578 | PBM binding z-score [5]: 1.19 | PBM binding z-score [6]: 0.766 | PBM binding z-score [7]: 0.4 | PBM binding z-score [8]: 0.418 | PBM binding z-score [9]: 0.115 | PBM binding z-score [10]: 0.223

CCTGCTAGGTCATGCTCAGCTAATCTACAGTATG
PBM binding z-score [1]: 3.21 | PBM binding z-score [2]: 2.16 | PBM binding z-score [3]: -0.266 | PBM binding z-score [4]: 1.38 | PBM binding z-score [5]: -0.112 | PBM binding z-score [6]: 2.99 | PBM binding z-score [7]: 1.9 | PBM binding z-score [8]: 2.36 | PBM binding z-score [9]: 0.444 | PBM binding z-score [10]: 1.35

TCTTGTAGATCAATAGAGGTTAGGAAAGTGCGCT
PBM binding z-score [1]: 1.24 | PBM binding z-score [2]: 1.49 | PBM binding z-score [3]: 0.276 | PBM binding z-score [4]: 0.914 | PBM binding z-score [5]: 0.11 | PBM binding z-score [6]: 1.62 | PBM binding z-score [7]: 0.163 | PBM binding z-score [8]: 2.04 | PBM binding z-score [9]: 3.13 | PBM binding z-score [10]: 2.57

GCGACTGGGGCATCAGCAGGTAACCATAACTTAA
PBM binding z-score [1]: -0.303 | PBM binding z-score [2]: -0.254 | PBM binding z-score [3]: -0.127 | PBM binding z-score [4]: 0.0489 | PBM binding z-score [5]: -0.791 | PBM binding z-score [6]: 0.658 | PBM binding z-score [7]: 0.905 | PBM binding z-score [8]: 0.685 | PBM binding z-score [9]: -0.0973 | PBM binding z-score [10]: 0.285

CCGACTGGGGCAGAAAGGTCACCATACCATCCGG
PBM binding z-score [1]: 3.52 | PBM binding z-score [2]: 3.99 | PBM binding z-score [3]: 1.97 | PBM binding z-score [4]: 3.56 | PBM binding z-score [5]: -0.936 | PBM binding z-score [6]: 4.65 | PBM binding z-score [7]: 4.35 | PBM binding z-score [8]: 5.18 | PBM binding z-score [9]: 3.05 | PBM binding z-score [10]: 4.59

GCTTGCAGGCCATTTGGGTCACTCAATGACGGGC
PBM binding z-score [1]: 0.139 | PBM binding z-score [2]: 0.261 | PBM binding z-score [3]: -0.325 | PBM binding z-score [4]: 0.146 | PBM binding z-score [5]: -0.138 | PBM binding z-score [6]: 1.74 | PBM binding z-score [7]: 0.845 | PBM binding z-score [8]: 0.922 | PBM binding z-score [9]: 0.00542 | PBM binding z-score [10]: 0.391

CTCGAAAGGTCGGTTGAGATGAGTATACGGATAA
PBM binding z-score [1]: 1.6 | PBM binding z-score [2]: 1.27 | PBM binding z-score [3]: 0.0638 | PBM binding z-score [4]: 1.32 | PBM binding z-score [5]: -0.0369 | PBM binding z-score [6]: 2.34 | PBM binding z-score [7]: 0.617 | PBM binding z-score [8]: 0.887 | PBM binding z-score [9]: 0.602 | PBM binding z-score [10]: 0.615

TAGCCTAGGTCTGATCGGGCCAGTATACGCTATA
PBM binding z-score [1]: -0.28 | PBM binding z-score [2]: -0.943 | PBM binding z-score [3]: -0.639 | PBM binding z-score [4]: -0.94 | PBM binding z-score [5]: -1.01 | PBM binding z-score [6]: -0.144 | PBM binding z-score [7]: 0.0558 | PBM binding z-score [8]: -0.669 | PBM binding z-score [9]: -0.329 | PBM binding z-score [10]: -0.45

TCTGCTAGGTCAGTTGGTTAGCTAACGAGCTGCC
PBM binding z-score [1]: 0.851 | PBM binding z-score [2]: 0.567 | PBM binding z-score [3]: -0.601 | PBM binding z-score [4]: 0.643 | PBM binding z-score [5]: 0.257 | PBM binding z-score [6]: 1.05 | PBM binding z-score [7]: 0.0463 | PBM binding z-score [8]: 1.19 | PBM binding z-score [9]: 1.17 | PBM binding z-score [10]: 1.34

CGAACTAGGTCAAGGACATTGAATCTCCGCACGC
PBM binding z-score [1]: 3.45 | PBM binding z-score [2]: 2.4 | PBM binding z-score [3]: 0.44 | PBM binding z-score [4]: 1.68 | PBM binding z-score [5]: 0.0209 | PBM binding z-score [6]: 4.43 | PBM binding z-score [7]: 7.54 | PBM binding z-score [8]: 6.28 | PBM binding z-score [9]: 4.19 | PBM binding z-score [10]: 6

CCGAGTAAGTTATGGGGCATTCAGGCAACGGTGA
PBM binding z-score [1]: -0.323 | PBM binding z-score [2]: -0.322 | PBM binding z-score [3]: -0.465 | PBM binding z-score [4]: -0.146 | PBM binding z-score [5]: -0.649 | PBM binding z-score [6]: -0.0291 | PBM binding z-score [7]: 0.19 | PBM binding z-score [8]: 0.385 | PBM binding z-score [9]: -0.496 | PBM binding z-score [10]: 0.0497
